Results: article PMC5540273 (PLoS ONE, 2017)

Key:
Settings in all cases: concentration: 1 μM, replicates: in singlicate; n = 1
PIKFYVE = tested on: PIKFYVE
PIM1 = tested on: PIM1
PIM2 = tested on: PIM2
PIM3 = tested on: PIM3
PIP5K1A = tested on: PIP5K1A
PIP5K1C = tested on: PIP5K1C
PIP5K2B = tested on: PIP5K2B
PIP5K2C = tested on: T1, PIP5K2C
T1 construct: gene PIP4K2C

PKAC-alpha = tested on: T2, PKAC-alpha
T2 construct: gene PRKACA

PKAC-beta = tested on: T3, PKAC-beta
T3 construct: gene PRKACB
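Also: KINOMEscan kinase panel screen.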

Row | Compound | %Inh (PIKFYVE) [%] | %Inh (PIM1) [%] | %Inh (PIM2) [%] | %Inh (PIM3) [%] | %Inh (PIP5K1A) [%] | %Inh (PIP5K1C) [%] | %Inh (PIP5K2B) [%] | %Inh (PIP5K2C) [%] | %Inh (PKAC-alpha) [%] | %Inh (PKAC-beta) [%]
1 | O=C1NC(=O)C(N2CCc3ccccc32)=C1c1cccc(Cl)c1 [SB-408010] | 4 | 16 | 9 | 6 | 0 | 39 | 0 | 0 | 11 | 14
2 | Cc1cccc(-c2nc(Nc3ccc4ncsc4c3)c3ccccc3n2)n1 [GW867588] | 54 | 9 | 0 | 16 | 27 | 4 | 0 | 18 | 11 | 21
3 | [2H]C([2H])(c1cccc(C(F)(F)F)c1C)n1ccn2c(=O)nc(N3CCOCC3)cc12 [GSK2336394] | 0 | 0 | 0 | 0 | 0 | 31 | 4 | 0 | 0 | 12
4 | COc1cc2c(cc1OC[C@@H](O)CO)ncc1c3ccc(C#N)cc3[nH]c21 | 56 | 0 | 81 | 35 | 38 | 47 | 42 | 76 | 0 | 0
5 | O=C(NOCC1CC1)c1ccc(F)c(F)c1Nc1ccc(I)cc1Cl | 40 | 0 | 0 | 0 | 0 | 3 | 0 | 0 | 0 | 0
6 | Cc1nnc(-c2ccc(C)c(-c3ccc(C(=O)Nc4ccc(NS(C)(=O)=O)cc4)cc3)c2)o1 [GW702865] | 4 | 0 | 0 | 0 | 52 | 26 | 17 | 18 | 0 | 0
7 | O=C1Cc2cc(Nc3nc(NCc4cccc(S(=O)(=O)C(F)(F)F)c4)ncc3C(F)(F)F)ccc2N1 | 6 | 100 | 0 | 6 | 13 | 3 | 20 | 0 | 0 | 7
8 | O=C(Nc1cccc(-c2nn3ncccc3c2-c2ccnc(Nc3cccc(C(F)(F)F)c3)n2)c1)c1c(F)cccc1F [GSK299495] | 15 | 0 | 0 | 0 | 18 | 37 | 100 | 68 | 12 | 6
9 | COc1cc(Nc2nccc(N3CCC(NC(=O)c4cccc(NC(C)=O)c4)C3)n2)cc(OC)c1OC (stereo not shown) [GSK1379754] | 0 | 0 | 0 | 0 | 0 | 45 | 18 | 92.4 | 3 | 11
10 | Cc1nnc(-c2ccc3occ(-c4ccc(C(C)O)cc4)c3c2)o1 (stereo not shown) | 0 | 24 | 80 | 31 | 0 | 4 | 27 | 17 | 7 | 17
11 | CN1c2ccc(CNc3ccc(F)cc3)cc2-c2c(cnn2C)S1(=O)=O | 17 | 0 | 14 | 5 | 5 | 23 | 0 | 24 | 5 | 0
12 | N#Cc1ccc(-c2cc(-c3c[nH]nc3-c3ccccn3)ccn2)cc1 [GW693028] | 0 | 0 | 0 | 0 | 7 | 71 | 23 | 7 | 0 | 0
13 | NS(=O)(=O)CCc1cccc(Nc2nccc(-c3c(-c4cccc(NC(=O)c5c(F)cccc5F)c4)nn4ccccc34)n2)c1 [GSK336735] | 0 | 0 | 0 | 0 | 0 | 36 | 0 | 17 | 38 | 37
14 | Cc1c(Cn2c(C)nn3c(=O)cc(N4CCOC(C)C4)nc23)cccc1C(F)(F)F (stereo not shown) [GSK2344444] | 46 | 11 | 0 | 0 | 0 | 0 | 0 | 0 | 4 | 17
15 | CN(C(=O)c1ccc(-c2cc(-c3c[nH]nc3-c3ccccn3)ccn2)cc1)C1CCOCC1 [GW810083] | 40 | 0 | 0 | 0 | 0 | 31 | 0 | 49 | 0 | 0
16 | Cl.Oc1cccc(Nc2ccnc3cc(-c4ccncc4)ccc23)c1 [GW494601] | 44 | 28 | 0 | 0 | 35 | 75 | 9 | 85 | 0 | 0
